# In all, about 25,000 sequences were measured (“ln(normalized median fluorescence intensity)”: median about 6.7, highest 2% from about 10 on). Shown is part of a subset that was picked to be rich in the highest values.
# Test system: PfHDP1 homeodomain (GST-tagged)
# Assay: gcPBM binding intensity (ln(normalized median fluorescence intensity)); higher = stronger DNA binding
# How it was run: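 DNA-binding domains from P. falciparum, fused to GST and produced in E. coli, were put on an Agilent 4 × 180k double-stranded probe array for 1 h in 1× PBS holding 1% milk, 0.2 mg/ml BSA, 0.5% salmon testes DNA and 0.03% Triton X-100. Probes were primer-extended, 36 bp long and drawn from intergenic genomic regions, with negative controls included. After Alexa488 anti-GST antibody detection and a 488 nm scan, binding intensity was set as the highest Masliner-normalised natural-log median intensity across replicate spots of either probe orientation.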
row,Sequence,gcPBM binding intensity (ln)
1,ATATTTTCAGTTCTCCATTATGTTCCCATTATTTTT [CACACA_negctrl_site990],7.03
2,AAAAAAAATGGATGATCACACACTTCATAAAAATTG [CACACA_site2213],6.14
3,TAATAAATCCTATATAGTACATATATGCAAGTATGT [XGTACX_site3955],6.97
4,AAAATTAGGTATATATGTACATATATAAATATATAT [XGTACX_site3555],6.8
5,TATATATATATATATACATGCATATATATAATATAT [TGCATGCA_site763],9.32
6,GGCTTTTTTTAATATGCACACATATATTTTATATAT [CACACA_site8647],10.2
7,AAATCGTGCACGGACACATGCAGTAGCCGAGAATTA [TGCATGCA_site733],11.1
8,GTACACATATAATATACACACAACAAATATGCACAT [CACACA_site1010],10.6
9,AGTGGGATTTTTAATTGTACATAAATAATATCATAA [XGTACX_site4163],6.56
10,TTGTATTCATAACAACGTACATATTTTGTAACTAAA [XGTACX_site4029],6.26
11,TTATTTACTTATTGCACACATATAAAATATATTTAT [CACACA_site3101],10.7
12,TTTTATGATAATTTTGCACACACTTAGGAAAAATTA [CACACA_site1556],10.4
13,TATTTCATTAATGTCACTTTGAAAGAAATGAAAAAA [CACACA_negctrl_site1803],6.44
14,CAAGCTATGTATTCTACACACACATACACCCATATA [CACACA_site9133],7.22
15,TGTAGTTTGTCCCATGCATGTTCCATTAAAATATAT [TGCATGCA_site854],7.57
16,TATAACAAGTTATAAAGTACAAATGTTGAATTTTAT [XGTACX_site4673],6.07
17,TATATCTCATAGTATACACACACACCCACCCACATA [CACACA_site8513],7.7
18,AATAAAATGGAATACGGTACACATAATCCTAAAATG [XGTACX_site926],6.4
19,AAATTCCACCAACACACACACATATAAATAAATAAA [CACACA_site1233],6.84
20,ACTGAAAAAAGAAATACACACATTCTGGATCAGATA [CACACA_site7760],6.39
21,TGTATTCTCTTAGTAGTGCATTTGAAGATTATATAA,8.81
22,GCTTATGCTCAATATTGTACTTTTTTTATTTATTCA [XGTACX_site8863],10.6
23,TTATTATGTATATATGCACACAATACCCAAAACAAC [CACACA_site80],9.84

row,Sequence,gcPBM binding intensity (ln)
1,ATATGTATGTATTTATTATTGTGCATTGTATTTATA [CACACA_negctrl_site664],10.3
2,TTTTGTTTAGTGTATTGTACAATATATCTTTATTTT [XGTACX_site5163],6.52
3,TAATGTACATAAACCGCACACATATAAAAAAATAAA [CACACA_site2851],6.79
4,TGTATAATATTTGGTGCACACAAATTAACAACTGTT [CACACA_site9245],10.6
5,TATCATATATAAAGAGGTACGTAAGAATAGAAAATT [XGTACX_site798],7.27
6,TTATATATTTTTTGCACACCAAAAAAGAGAATATTC [CACACA_site2730],10
7,ATATTTAAATTTTGCACACGCATATGAAATTAGGAC [CACACA_site1035],10.5
8,GTGAAATATGCAAACACACACGAGAAAAATGTATAT [CACACA_site7488],6.99
9,AGAATAAATATGCACACATGCATATATTTTTACACT [TGCATGCA_site893],10.3
10,TAAGAATAATGACATAGTACAATTTAATAGATCTAA [XGTACX_site3670],6.01
11,TATCTGTATTTATTCACACATATAAAATATAATTAA [CACACA_site5560],6.36
12,AAATATTTATAAATTGCACACAAATAATAACATTAT [CACACA_site8737],10.2
13,TTATATTTAGTATATGCACACTTTATGTTTGTTATT [CACACA_site5163],9.53
14,GAGAAATGGGGACACACACACATATTATATATATAT [CACACA_site4943],8.53
15,AAGGGTTGCCTGTGTAGTACATATATATATATATAT [XGTACX_site8555],9.24
16,ATATATTATATAATATGTACATAATAAAATTTAAAT [XGTACX_site1900],6.79
17,ATTATGCACAGACACACACACACACTACTAAAAAAT [CACACA_site7252],11.1
18,ACAATTTTATTTAAAGTGCATGTAAAATTAAAACTT,7.44
19,ACATAAAATTGGAGCAAACACACAAGGTTGAAATTA [CACACA_site505],7.16
20,ATTCTATATATGTGCACACAAAAGATATATATATAT [CACACA_site2124],11.4
21,AACACATACATATATGCACACATTTTATTCCATTAT [CACACA_site2834],10.1
22,TGTGCATAATTTTGTGCACACCACGCTAATAATTTT [CACACA_site2915],11.5
23,ATATTAATAATATATACACACATAAGTATTGTATAT [CACACA_site4095],6.46

row,Sequence,gcPBM binding intensity (ln)
1,ATATTTATATATTGCACACAAAAAAAAAAAAAAATC [CACACA_site1629],10.4
2,AAATAAAAATTAAAAAAATAGAAACGAATTGAATGC [TGCATGCA_negctrl_site365],6.69
3,AAAGTAGGCTTATATGCACACTTTGAAATATTATAA [CACACA_site5117],9.77
4,TAATTATGCCAACACACACACACACCCAACTAAAAA [CACACA_site8823],6.96
5,TTAGGAAGCTCACAAAATAAAGTGAAAAGAAGAAAA [XGTACX_negctrl_site572],6.45
6,TTTTATATAAATATCACACACACACGCATGTTTTAA [CACACA_site6187],6.71
7,AAAATTTAATATAATGCACACATAAAAAAAAAAAAT [CACACA_site8425],10.4
8,ATAATACAAAATACATGTACAAATATTTTTCATATT [XGTACX_site1721],6.43
9,TAGCTTATAAGATATGCACACACAACACTTACAAAA [CACACA_site8174],9.5
10,AACGATATCTGTACTACACACATTATGTCATCCTAT [CACACA_site5374],6.81
11,GAATATAATCTGTATTGTACGAAAGTTGAACACTTG [XGTACX_site8895],6.3
12,CCCTCCCCATGTTTAGTGCAAAAATATTTGAAATTG [GTGCAC_site9873],10
13,ATATAGTTGTCATATTGTACACTTTAGGGTTGGTTA [XGTACX_site7339],6.64
14,ATTTTCTTTTCCATAGTGCAATATAATTATCCATCA [GTGCAC_site9547],10.9
15,AAAAATATAATATAATGTACACAAAAAAAAAAATTC [XGTACX_site3657],6.63
16,TATATAATATAATGTAGTACATGTTTTATTTTTTAC [XGTACX_site7735],6.4
17,ATGAATCCTTAATATGAACACACAAATATATTACAC [CACACA_site7943],6.7
18,ATGAAACAGTAACATTGTACTTTTACAAAAAAATAA [XGTACX_site806],6.25
19,ATATAGTTTCACATGTGTACATAAAAATACACTTGT [XGTACX_site3339],6.59
20,CAAAAGGATATGCACACACACACACGGATATTTATA [CACACA_site7099],10.1
21,TATATATATATATATATATATATATATATAATATTA [XGTACX_negctrl_site558],9.37
22,CATTTTTTTTTATAAATACACACGTACGGGTGCATA [CACACA_site1569],7.38
23,AAAAAAAAAATATACACACACATATATATATATATA [CACACA_site3404],9.35

row,Sequence,gcPBM binding intensity (ln)
1,AAATAAAATAATAAAACATGCAAAAATAATGATTTA [TGCATGCA_site415],6.72
2,CATATATACAGTAACACACACAAAAAAATATGAATA [CACACA_site3996],6.91
3,AAAATATAATATAATGCACACATAAACAAAAAAAAA [CACACA_site8161],10.1
4,TAATTTCCTTAAGAATGTACTTACATTTTATTATTT [XGTACX_site5998],6.02
5,CATACCCATAAACACACACACATATATACCTATATA [CACACA_site4745],6.87
6,TATACATATTTTATAGCACACAAATAATAATATGTA [CACACA_site8129],6.63
7,AAAAAAAAAAAAAACACACACATATAATATATTTAA [CACACA_site1337],6.35
8,ATATTTTTATGATGTATCCAAGAAATGGAACTATAT [CACACA_negctrl_site1268],6.23
9,AAAAAATTAACGAGTGCACACATATTTAGATAAAAT [CACACA_site8958],10.7
10,TCGTATATGGATTTTGCACACAATTATAATTTAAAT [CACACA_site868],10.8
11,ATATTTAAATAATATTCACACACAAAATTATATTTT [CACACA_site7955],6.44
12,AAAAAAAAATTAAACATACACACGTTACTATTTTTA [CACACA_site1687],6.29
13,TGTTAAAATTATTTGGTGCACTTGTTTTACCTTATT,9.92
14,ATATAATTAAAATGCTCACACACATAAAAAAAAATT [CACACA_site2148],8.58
15,TTATGTTCATTATATGCACACATATATATAAATGTA [CACACA_site8947],9.74
16,CACGCGCCCGGACACACACACACACCCATATATATA [CACACA_site5251],6.84
17,ATTTTTCTAAAATACTGTACAAAGGTGCATAAAAAG [XGTACX_site4425],11.1
18,TAAATTATAATATGCACACAAAATGTTATATTAAAA [CACACA_site376],9.55
19,ATGATATACTTGAGTGTGCACAAACTATTACTTACA,11
20,GTATGTGTATGTGTATGTACATATGTATGTATAAAA [XGTACX_site8191],8.13
21,TTGGGTATTTTGTGCGCACACACATGCAAAAAGAAA [CACACA_site8299],9.63

# — the supplement of paper PMC11417369
